Compound activity: PubChem, National Center for Advancing Translational Sciences (NCATS)
Shown are actives, neighbours in structure and some others; about 7.3% of the full set was active somewhere.
3T3 cytotox: kills NIH 3T3 cells. hit rate 4.3% among 94,000. AID 1345082. Potency, µM (highest dose often 96.7 µM), actives largely listed as inhibitors. NIH 3T3 viability, CellTiter-Glo ATP luminescence, 48-72 h; note: nearly all actives have a fitted effect of over 55% in size
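Viability of NIH 3T3 cells after 48 or 72 hr compound treatment at 37 °C was assessed by CellTiter-Glo, with luminescence imaged following a 10 min room-temperature step.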
HEK293 viab: counter-screen for SNCA expression inhibitors: cell viability. HEK-293-SNCA-luc viability, GF-AFC fluorescence, 24 h. Potency, µM (titrated, usually from 57.1 µM), hits mostly cytotoxic. hit rate 0.12% among 150,000; note: nearly all actives have a fitted effect of over 30% in size
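Cytotoxicity counterscreen: after 24 h compound treatment of genome-edited SNCA-luciferase HEK-293 cells, live-cell protease substrate GF-AFC read by fluorescence after 30 min; activity scaled between DMSO (0%) and medium-only (-100%), curves Hill-fitted.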
FLuc inh-1: inhibitors of firefly (Photinus pyralis) luciferase. P08659. purified P. pyralis luciferase, luminescence, biochemical. Potency, µM (doses to about 115 µM), most hits filed as inhibitors. hit rate 2.5% among 76,000; note: nearly all actives have a fitted effect of over 65% in size
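FLuc 10nM, D-luciferin 10uM, ATP 10uM, Mg acetate 10mM, Tris acetate pH 7.5, Tween/BSA; cpd qHTS; enzyme added last; CCD luminescence.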
HEK cytotox: kills HEK 293 cells | HEK 293 viability, ATP luminescence (CellTiter-Glo), 48-72 h | hit rate 6.6% among 94,000 | Potency, µM (titrated, usually from 115 µM), hits mostly inhibitors | AID 1345083; note: nearly all actives have a fitted effect of over 60% in size
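Pintool-delivered compounds were incubated with HEK 293 cells (250 cells/well) at 37 degree Celsius for 48 or 72 hr. ATP-dependent luminescence (CellTiter-Glo) then reported remaining viable cells.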
SNCA expr inh: reduces expression of the alpha-synuclein gene; hit rate 0.17% among 140,000; Potency, µM (top dose mostly 57.2 µM), hits mostly inhibitors; HEK-293 SNCA-luciferase knock-in, luminescence, 24 h; AID 1671194; note: nearly all actives have a fitted effect of over 45% in size
IP6K1 inh: blocks human inositol hexakisphosphate kinase 1 | Q92551 | IP6K1 kinase, ADP-Glo luminescence, 2 h; hits give low values | activity change, % (series mostly up to about 58 µM) | hit rate 0.81% among 140,000; in the data active = activity change below about -25%
Target sequence (Q92551 whole entry, looked up): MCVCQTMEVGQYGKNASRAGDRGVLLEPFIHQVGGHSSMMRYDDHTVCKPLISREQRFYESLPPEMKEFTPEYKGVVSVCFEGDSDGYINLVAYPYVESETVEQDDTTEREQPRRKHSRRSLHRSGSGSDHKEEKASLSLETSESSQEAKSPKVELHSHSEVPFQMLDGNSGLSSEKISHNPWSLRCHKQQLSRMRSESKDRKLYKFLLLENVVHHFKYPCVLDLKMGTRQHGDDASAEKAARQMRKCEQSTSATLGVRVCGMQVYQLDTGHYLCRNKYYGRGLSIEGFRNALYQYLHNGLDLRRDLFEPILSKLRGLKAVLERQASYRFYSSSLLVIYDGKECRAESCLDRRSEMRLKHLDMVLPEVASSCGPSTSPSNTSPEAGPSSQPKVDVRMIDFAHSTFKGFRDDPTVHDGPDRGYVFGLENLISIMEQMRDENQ
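ADP-Glo luminescence measures ADP made by human IP6K1 during a 2 h RT reaction with ATP/IP6 (mix at 1.3 mM/130 uM); top library doses 57.5 and 19.1 uM final.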
FLuc SDR -ATP: stabilizes firefly luciferase without ATP | AID 1963318 | Potency, µM (titrated, usually from 32.7 µM), hits mostly activators | hit rate 7.8% among 1,300 | Purified FLuc-C-HiBiT, Nano-Glo HiBiT luminescence, no ATP | shares compounds with FLuc inh-1; note: nearly all actives have a fitted effect of over 55% in size
FLuc SDR ATP: firefly luciferase binding stabilization, ATP added; shares compounds with FLuc inh-1; purified FLuc-C-HiBiT + ATP, HiBiT complementation luminescence; Potency, µM (highest dose often 32.7 µM), most hits filed as activators; hit rate 8.7% among 1,300;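 note: signal reports ligand binding via conformational change of the enzyme rather than luciferase catalysis; nearly all actives have a fitted effect of over 55% in size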
FLuc inh-2: blocks firefly luciferase enzymatic activity; shares compounds with FLuc inh-1; purified FLuc-C-HiBiT enzyme, luciferin luminescence; Potency, µM (top dose mostly 32.7 µM), most hits filed as inhibitors; hit rate 42% among 1,300; note: nearly all actives have a fitted effect of over 70% in size
A number is an active result; - = inactive; ? = inconclusive; . = no result shown; [ ] = another dose, or the depositor's remark. Unless noted, calls come from the whole dose curve; as a rule, active = well fitted curve in the direction sought with a large enough effect; inconclusive = small, poorly fitted or top-dose-only effect, or another doubt; inactive = no such curve, though single readings can be large; an effect the other way counts as inactive or inconclusive.

SMILES | 3T3 cytotox | HEK293 viab | FLuc inh-1 | HEK cytotox | SNCA expr inh | IP6K1 inh | others
COc1ccc(C(=O)N2CCCC(c3nc(-c4ccccc4)no3)CCNC(=O)CC2)c(OC)n1 (centres undefined) | - | - | 7.9µM | - | - | - | FLuc SDR -ATP=-;FLuc SDR ATP=-;FLuc inh-2=?
Cc1ccc(-n2cccc2CC(=O)N(C)Cc2ccco2)cc1 | ? | - | ? | ? | - | -
COc1ccc(CN2CCCC(c3cc(=O)[nH]c(C)n3)C2)c(OC)c1C (centres undefined) | ? | - | - | 45µM | - | -
COC1C(=O)N(CC2CC2)C12CCN(S(=O)(=O)Cc1ccccc1F)CC2 (centres undefined) | - | - | . | - | - | -
CC(NC(=O)C1CCN(C(=O)c2ncn3c2COC(c2ccccc2)C3)CC1)c1ccc(F)cc1 (centres undefined) | - | - | 13µM | - | - | - | FLuc SDR -ATP=-;FLuc SDR ATP=?;FLuc inh-2=5µM
CN1CCOc2nc(-c3cccc(OC(F)(F)F)c3)ncc2C1=O | ? | - | 3.2µM | ? | - | - | FLuc SDR -ATP=-;FLuc SDR ATP=?;FLuc inh-2=?
CCCOC(=O)CSc1ncnc2sc3c(c12)CCC(C)C3 (centres undefined) | . | - | . | . | - | - | FLuc SDR -ATP=-;FLuc SDR ATP=-;FLuc inh-2=?
Cc1ccc(N2CCN(c3nc(C(=O)O)cs3)CC2)cc1 | - | - | 1.4µM | - | - | - | FLuc SDR -ATP=-;FLuc SDR ATP=?;FLuc inh-2=2µM
CCOc1ccc(CC(=O)Nc2cccc(-c3nnc4n3CCCC4)c2)cc1 | ? | - | - | ? | - | -
COc1ccccc1NC(=O)Nc1cccc(-c2ccc(N3CCOCC3)nn2)c1 | ? | - | 1.41µM | ? | - | - | FLuc SDR -ATP=?;FLuc SDR ATP=?;FLuc inh-2=3.13µM
COc1ccc(CNC(=O)Nc2cccc(-c3ccc(N4CCCCC4)nn3)c2)cc1 | ? | - | 0.25µM | ? | - | - | FLuc SDR -ATP=2µM;FLuc SDR ATP=?;FLuc inh-2=0.5µM
CC(C)(Oc1ccc(-c2nc3cc(Cl)ccc3s2)cc1)C(=O)O | . | - | . | . | . | - | FLuc SDR -ATP=?;FLuc SDR ATP=?;FLuc inh-2=8.8µM
Cc1ccc(NC(=O)c2ccc(CN3C(=O)NC4(CCOCC4)C3=O)cc2)cc1C | - | - | 10µM | ? | - | - | FLuc SDR -ATP=?;FLuc SDR ATP=-;FLuc inh-2=?
COCCOC1CCN(C(=O)c2cn[nH]c2-c2ccc(F)cc2)CC1 | - | -[12.5 µM] | ? | - | - | -
O=C(Nc1cccc(-c2ccc(N3CCOCC3)nn2)c1)Nc1ccc2c(c1)CCC2 | - | - | 0.891µM | ? | - | - | FLuc SDR -ATP=-;FLuc SDR ATP=?;FLuc inh-2=2.79µM
COCCNC(=O)c1cc(-c2ccc(Cl)cc2)nc2c1cnn2C | ? | - | . | ? | - | -
COCc1nc2nccc(-c3ccsc3)n2n1 | - | - | - | - | - | -
O=C(c1ccccc1C(F)(F)F)N1CCOc2c(cc(-c3nc4ccccc4s3)cc2OC2CCOC2)C1 (centres undefined) | . | . | . | . | . | . | FLuc SDR -ATP=-;FLuc SDR ATP=-;FLuc inh-2=-
COCC(=O)N1CCN(c2nc3ncccc3o2)CC1 | - | - | - | - | - | -
COc1ccc(CN(C)C2CCOc3ccccc32)cc1 (centres undefined) | - | - | - | ? | - | -
O=c1cc(-c2ccccn2)oc2c(NCc3ccc(F)cc3)nccc12 | - | - | - | ? | - | -
Cc1cccc(OCC2(CNC3CCC3)C[C@@H](O)[C@@H](O)C2)n1 (some centres undefined) | - | - | - | - | - | -
CCc1ccccc1NC(=O)N1c2ccccc2CC1c1nc(C2CC2)no1 (centres undefined) | ? | - | - | ? | - | -
CNC(=O)c1cccc2c1CCN2C(=O)Nc1ccc(C)cc1 | ? | - | 0.4µM | - | ? | - | FLuc SDR -ATP=11µM;FLuc SDR ATP=0.44µM;FLuc inh-2=0.35µM
O=C(Nc1cccc(F)c1)Nc1cccc(-c2ccc(N3CCCCC3)nn2)c1 | 31.6µM | - | 0.398µM | ? | ? | - | FLuc SDR -ATP=9.89µM;FLuc SDR ATP=?;FLuc inh-2=0.989µM
SMILES | 3T3 cytotox | HEK293 viab | FLuc inh-1 | HEK cytotox | SNCA expr inh | IP6K1 inh | others
CC(=O)N1CCOC2(CCN(C(=O)c3ccc(Cl)cc3)CC2)C1 | - | - | . | - | - | -
O=C(NC1CCCC1)N1c2ccccc2CC1c1noc(C2CCOCC2)n1 (centres undefined) | - | - | 5.01µM | ? | - | - | FLuc SDR -ATP=-;FLuc SDR ATP=-;FLuc inh-2=?
CC(C)N1CCC(O)(c2csc(CN3CCc4ccccc4C3)n2)CC1 | ? | - | - | ? | - | -
CC(C)(C)c1ccc(-c2cc(C[C@H]3CNCC[C@H]3CC(=O)NC3CCCCC3)no2)cc1 | 20µM | - | - | 13µM | - | -
CCn1cc(C(=O)N2C[C@@H](COc3ccccc3)[C@H](C(N)=O)C2)cn1 | - | - | - | - | - | -
CCn1cc(C(=O)N2CCOc3c(O)cc(-c4ccccc4C)cc3C2)cn1 | ? | - | - | ? | - | -
C[S+](=O)([O-])NC1CCN(Cc2cccc(-c3cccs3)c2)CC1 | ? | -[12.5 µM] | . | ? | - | -
Cc1ccccc1Oc1ncccc1CNC(=O)c1ccc2c(c1)OCO2 | ? | - | - | - | - | -
O=C(Cc1ccccc1)N1CCC2(CC1)CN(c1ccccc1)C2=O | ? | - | . | 35µM | - | -
CC(=O)NC1(C)CN(Cc2ccc(-c3ccc(Oc4ccccc4)cc3)s2)C1 | 28.2µM | - | 12.6µM | 28.2µM | - | - | FLuc SDR -ATP=-;FLuc SDR ATP=-;FLuc inh-2=?
COc1ccc(NC(=O)N2CCc3c(C(=O)NCCCN4CCCC4=O)cccc32)cc1 | - | - | 0.501µM | ? | 10µM | - | FLuc SDR -ATP=?;FLuc SDR ATP=0.351µM;FLuc inh-2=0.248µM
Cc1ccc(C)c(N2CCN(C(=O)c3ccc(NC(=O)c4nsc5ccccc45)cc3)CC2)c1 | . | - | . | . | - | - | FLuc SDR -ATP=-;FLuc SDR ATP=?;FLuc inh-2=?
C=CCCC(=O)N1CCOc2c(O)cc(-c3nc4ccccc4s3)cc2C1 | ? | - | ? | 50µM | - | - | FLuc SDR -ATP=-;FLuc SDR ATP=-;FLuc inh-2=-
CNC(=O)c1cc(C2CC2)nc2c1c(C1CCN(C(=O)c3cccc(Cl)c3)CC1)nn2C | ? | . | . | ? | . | -
COc1ccc(NC(=O)N2CCc3c(C(=O)NCc4ccncc4)cccc32)cc1 | ? | - | 1.26µM | ? | ? | - | FLuc SDR -ATP=12.4µM;FLuc SDR ATP=0.881µM;FLuc inh-2=0.624µM
NC(=O)N1CCCC(C(=O)NCCc2nc(-c3ccccn3)no2)C1 (centres undefined) | - | - | - | - | - | -
COc1ccc(CNC(=O)N2CCCC(CN3CCCC3)CC2)cc1 (centres undefined) | - | - | - | ? | - | -
